# NS1 function inh – influenza NS1 inhibition. Potency, µM (doses to about 46.1 µM), for inactives: at the highest dose activity, positive = more growth. actives 0.4% (n = 270,000). AID 2326; also: potency is read from the fitted curve at half-maximal effect; actives are rising curves; nearly all actives have a fitted effect of over 50% in size
#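 OD600 was taken as the measure of yeast growth restored by compound in an NS1-expressing S. cerevisiae strain. Cells had been washed out of glucose medium and diluted 1:100 into galactose -URA medium, pH 6.0.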
# SARS PLpro yeast – blocks SARS-CoV papain-like protease in a yeast assay | S. cerevisiae expressing SARS-CoV PLpro, growth rescue | Potency, µM (titrated, usually from 32.9 µM), for inactives: top-dose activity, positive = growth rescue, usual class: activators | actives 0.19% (n = 330,000); also: potency is read from the fitted curve at half-maximal effect; 0% is about no effect; nearly all actives have a fitted effect of over 55% in size
# Tb PYK inh – inhibitors of Trypanosoma brucei pyruvate kinase; Potency, µM (titrated, usually from 76.8 µM), inactives show top-dose activity, negative = inhibition, usual class: inhibitors; actives 0.12% (n = 410,000); TbPYK enzyme, Kinase-Glo Plus ATP luminescence, 45 min; AID 624173; active = well fitted curve in the direction sought with a large enough effect; inconclusive = small, poorly fitted or top-dose-only effect, or another doubt; inactive = no such curve, though single readings can be large; an effect the other way counts as inactive or inconclusive; also: potency is read from the fitted curve at half-maximal effect; % is scaled to controls: 0 for no effect and ±100 for the full control effect; nearly all actives have a fitted effect of over 50% in size
#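 T. brucei PYK with substrate was exposed to pin-transferred compounds across a concentration series, then started with 130 uM ADP (final). After 45 min at room temperature, Kinase-Glo Plus luminescence was read, normalized and curve-fitted.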
# Shiga inhibitor – blocks Shiga toxin action in Vero cells. Vero cells, Shiga toxin protein synthesis inhibition reporter. inhibition, % at 38.7 µM. actives 9.2% (n = 290,000); in the data active = inhibition mostly above about 28%, no sharp cut-off; inactive = mostly below about 43%; also: 0% is about no effect
# Cycloheximide cs – affects cycloheximide protein synthesis inhibition readout, counter-screen. max response, %. AID 2314. actives 12% (n = 300,000). cell reporter, cycloheximide protein synthesis inhibition counterscreen; in the data active = max response mostly above about 13%, no sharp cut-off; inactive = mostly below about 14%; also: read at 38.3 µM for the half of the compounds with a filed dose; 0% is about no effect
# LmPK inhibitor – LmPK (Leishmania mexicana) enzyme inhibition | purified LmPK, Kinase-Glo ATP luminescence, 1 h | Potency, µM (top dose mostly 57.5 µM), inactives show top-dose activity change, negative = inhibition, most hits filed as inhibitors | actives 0.37% (n = 290,000); active = well fitted curve in the direction sought with a large enough effect; inconclusive = small, poorly fitted or top-dose-only effect, or another doubt; inactive = no such curve, though single readings can be large; an effect the other way counts as inactive or inconclusive; also: potency is read from the fitted curve at half-maximal effect; % is scaled to controls: 0 for no effect and ±100 for the full control effect
# Target sequence (Q27686 whole entry, looked up): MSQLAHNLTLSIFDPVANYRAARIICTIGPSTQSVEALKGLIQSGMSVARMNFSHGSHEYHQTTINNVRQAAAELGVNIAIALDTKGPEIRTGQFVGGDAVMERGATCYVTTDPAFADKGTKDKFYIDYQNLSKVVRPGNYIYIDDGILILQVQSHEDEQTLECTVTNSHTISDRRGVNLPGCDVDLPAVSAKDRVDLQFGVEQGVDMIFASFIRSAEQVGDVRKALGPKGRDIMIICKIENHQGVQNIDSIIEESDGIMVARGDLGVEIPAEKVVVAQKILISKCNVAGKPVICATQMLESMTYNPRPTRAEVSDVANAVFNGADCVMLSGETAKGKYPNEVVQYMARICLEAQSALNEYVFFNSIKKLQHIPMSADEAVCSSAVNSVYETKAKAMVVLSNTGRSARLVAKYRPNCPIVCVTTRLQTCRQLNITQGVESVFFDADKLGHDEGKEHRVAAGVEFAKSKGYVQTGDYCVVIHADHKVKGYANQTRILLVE
#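 In 50 mM imidazole pH 7.2 with 7 mM MgCl2, LmPK (0.1 nM) turned over PEP (0.5 mM) and ADP (0.1 mM) for 1 h at room temperature. Luciferase read-out of ATP.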
# * = called active by the depositor; ? = inconclusive; / = no result shown; + = active, no number; [ ] = another dose, or the depositor's remark. Only a selection was taken, and hits are over-represented in it overall. Unless noted, calls follow the shape of the full dose curve.
SMILES,NS1 function inh,SARS PLpro yeast,Tb PYK inh,Shiga inhibitor,Cycloheximide cs,LmPK inhibitor
CC(C)(C)NC(=O)C(=O)N/N=C/c1ccc(F)cc1,/,0%,-1%,48*,26*,0%
Cc1ccc(SCC(CC(C)C)N2CCN(C)CCC2=O)cc1 (configuration not stated),/,/,/,72*,33*,/
O=C(c1ccc(Br)o1)N1CCCc2ccccc21,-8%,18%,-5%,4,-2,-11%
O=C(NC1CCCCCC1)c1cc2ccccc2oc1=O,?,/,-10%,43*,43*,-1%
CC(C)N(C)CCOC(=O)c1ccc2c(c1)OCCO2,0%,-2%,-11%,47,16*,-8%
Cc1ccc(CNC(=O)Nc2cccs2)cc1,-3%,4%,-6%,51*,50*,3%
CCn1cc(C2=NOC(C(=O)Nc3ccc4c(c3)OCO4)C2)c(C)n1 (configuration not stated),-1%,1%,-4%,12,9,1%
Cc1ccc(C(=O)Nc2cccnc2)cc1S(=O)(=O)N1CCOCC1,-2%,9%,4%,14,5,7%
N#CC(c1cccc([N+](=O)[O-])c1)C(CC(=O)c1ccccc1)c1ccccc1 (configuration not stated),/,/,-1%,/,/,/
CC(C)CC(CSc1ccc(Br)cc1)N1CCN(C)CCC1=O (configuration not stated),/,/,/,90*,40,/
COc1ccc(S(=O)(=O)Nc2cccc3c2O[C@H](CN(C)S(=O)(=O)c2cccs2)[C@@H](C)CN([C@H](C)CO)C3=O)cc1,/,-29%,6%,/,/,/
CC1=C(C(=O)Nc2cccnc2)C(c2cccc(F)c2)n2nc(SCc3ccccc3F)nc2N1 (configuration not stated),/,/,2%,/,/,/
c1ccc2c(c1)oc1c(N3CCOCC3)ncnc12,-9%,-2%,0%,3,9.8*,-1%
CCCNC(=O)Nc1nc2ccccc2s1,-65%,-1%,1%,87*,51*,-2%
CCCCN1C[C@H](Cc2ccccc2)[C@@H](CC(=O)NC)C1=O,/,/,4%,/,/,/
CCCOc1ccc(/C=N/Nc2ccccn2)cc1OC,/,2%,-24%,88*,50*,3%
COc1ccc(N=Nc2[nH]c3ccc(C)cc3c2O)cc1,-2%,-4%,-17%,35*,22*,-1%
CCCNC(=O)c1noc2c1CCc1ccccc1-2,-8%,-11%,1%,64*,42*,-3%
Cc1ccsc1/C=N/NC(=O)c1ccc([N+](=O)[O-])cc1,/,1%,1%,-3,24*,3%
CC1CCCN(C(=O)c2nn(C)c3c2CSc2ccccc2-3)C1 (configuration not stated),0%,-3%,?,31,18*,-2%
O=C1N=C(N2CCOCC2)S/C1=C/c1cccs1,-10%,2%,-13%,20,25*,-8%
O=C(OCC(=O)N1CCCC1)c1ccccc1OCc1ccccc1,-40%,-1%,-3%,13,21*,1%
COc1ccc(NC(=O)CSc2nnc(NC(=O)Nc3ccccc3)s2)c(OC)c1,/,/,0%,/,/,/
COc1ccc(Cl)cc1NC(=O)CSc1nnc(C)n2c1cc1occc12,/,/,8%,/,/,/
CSc1ccc(CN2C(=O)NC3(CCCCCCC3)C2=O)cc1,/,-3%,1%,-7,12,-4%
SMILES,NS1 function inh,SARS PLpro yeast,Tb PYK inh,Shiga inhibitor,Cycloheximide cs,LmPK inhibitor
N=c1c2c(ncn1Cc1ccco1)Oc1ccc3ccccc3c1C2c1ccccc1 (configuration not stated),?,-33%,-1%,+,20*,2%
O=C(NCCSCc1ccco1)Nc1cccc(Cl)c1,-56%,-12%,19%,40*,37*,-2%
Cc1nc([N+](=O)[O-])c(Br)n1Cc1ccccc1,-3%,0%,-6%,-18,-2,4%
Cc1ccc(C(=O)Nc2nc(-c3cccnc3)cs2)o1,11%,-1%,-8%,26,22,-7%
CCOc1ccc(NC(=O)c2ccc(N)cc2)cc1,-6%,-42%,2%,25*,12*,-22%
c1ccc(-c2cc(-c3nc(-c4ccccn4)no3)c3ccccc3n2)cc1,-14%,/,-13%,/,/,/
CCn1c(SCC(=O)c2ccc(O)c(O)c2)nnc1-c1ccc(C)cc1,10%,-2%,-14%,-6,0,5%
CCN(CC)c1ccc(N=Cc2ccc(N(CC)CC)cc2O)cc1,-1%,-2%,-12%,29,12,-11%
CCN(CC(=O)Nc1ccccc1C(F)(F)F)C(=O)CN1C(=O)NC2(CCCC2)C1=O,/,0%,8%,/,/,/
O=C(Nc1ccc2nc(-c3ccccc3)oc2c1)c1ccco1,-15%,-9%,5%,47*,29*,1%
N#C/C(=C\c1ccc(N2CCOCC2)o1)C(=O)NC1CCCCC1,3%,0%,-7%,46*,23*,-2%
O=C(O)c1cccc(N2C(=O)c3ccc(C(=O)c4cccc([N+](=O)[O-])c4)cc3C2=O)c1,-4%,5%,-7%,35,-2,2%
O=C(CN1CCC(c2nc3ccccc3s2)CC1)N1CCCCC1,?,1%,-2%,33,16,1%
N#C/C(=N\Nc1ccc([N+](=O)[O-])cc1)C(N)=S,-63%,-9%,-27%,88*,41*,?
O=C(O)CC/C=C\CC[C@@H]1[C@@H](N2CCCCC2)[C@@H](O)C[C@@H]1OCc1ccc(-c2ccccc2)cc1,/,/,-6%,/,/,/
O=C(O)c1cccc(Cn2c(Cl)c(/C=N/NC(=O)c3ccco3)sc2=O)c1,4%,?,-13%,27*,33*,-1%
CCC(CO)Nc1ncnc2c1cnn2-c1ccc(OC)cc1 (configuration not stated),1%,0%,-1%,53*,37*,-5%
COc1ccccc1Cc1c(-c2ccc(C)cc2)nc2cc(C)c(Br)c(C)n12,/,/,3%,/,/,/
Cn1nc(C(=O)OCC(=O)NCCc2ccccc2)c2ccccc2c1=O,-16%,-2%,-6%,7,27*,0%
COc1ccc(/C(N)=N/OC(=O)c2ccc3ccccc3c2)cc1OC,/,/,1%,/,/,/
COc1ccc(-c2cc(=Nc3cccc(C(=O)O)c3)c3cc(C)ccc3o2)cc1,/,-3%,-9%,98*,59*,-3%[11.5 µM]
O=C1CCCC/C1=C/Nc1ccc(S(=O)(=O)Nc2ncccn2)cc1,9%,-1%,-9%,59,6,13%
O=C1COc2ccc(-c3csc(NCC4CCCO4)n3)cc2N1 (configuration not stated),9%,2%,-2%,-7,-2,14%
Cc1ccc(N=C2NC(=O)C(CO)(CO)S2)cc1,-7%,-1%,0%,10,8.8*,0%
O=C(OCC(=O)c1ccc[nH]1)c1ccc2ccccc2n1,/,-5%,2%,18,19*,2%
S=P(C1CCCCC1)(C1CCCCC1)[C@H](c1cccnc1)N1CCCC1,-8%,/,/,/,/,/
Cc1cccnc1Nc1nc(-c2ccc(O)c(O)c2)cs1,?,-15%,-16%,80*,45*,-4%
CCNC(=O)C1CCCN(C(=O)c2ccco2)CC1 (configuration not stated),/,/,-2%,/,/,/

# Source: PubChem
